# Compound activity deposited in PubChem by National Center for Advancing Translational Sciences (NCATS).
# ELG1 DNA repair: inhibitors of ELG1-dependent DNA repair in HEK293T cells | Potency, µM (titrated, usually from 46.1 µM), without a hit: at the highest dose activity change, negative = inhibition, hits mostly inhibitors | HEK293T ELG1-luciferase reporter, luminescence, 16 h; DNA damage induced by 5-fluorouridine | 330,000 compounds, 2.3% hits; further: on the % scale 0 is the no-effect control and ±100 the full control effect; nearly all actives have a fitted effect of over 55% in size
#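 Overnight (16 hr) co-exposure of 2,000 cells/well to 5-fluorouridine and compound at 37 °C preceded detection. Luciferase was quantified via ONE-Glo luminescence; loss of signal denotes inhibition.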
# ELG1 genotoxic: induces genotoxicity in HEK293T cells with luciferase-tagged ELG1; HEK293T ELG1-luciferase reporter, luminescence, 16 h; Potency, µM (titrated, usually from 46 µM), for the others: at the highest dose activity change, positive = activation, actives largely listed as activators; 330,000 compounds, 1.3% hits; AID 504466; further: % of control where 0% means no effect; nearly all actives have a fitted effect of over 60% in size
#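 ELG1-luciferase HEK293T cells, 2,000/well; compound pinned in; 16 hr, 37 °C, 5% CO2; ONE-Glo, 30 min RT; luminescence on CCD imager.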
# NPC1 prom act: activators of NPC1 promoter | Huh7 NPC1 promoter luciferase reporter, 24 h | Potency, µM (top dose mostly 9.22 µM), inactives show at the top dose activation, actives largely listed as activators | 320,000 compounds, 2.4% hits; further: % of control where 0% means no effect; nearly all actives have a fitted effect of over 60% in size
#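 Luminescence from an NPC1 promoter-driven luciferase reporter in stably transfected Huh7 cells was measured after 24 h compound treatment at 37 °C, followed by 10 min ambient incubation with luciferase detection reagent.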
# Rab9 prom act: activates the Rab9 promoter; Huh7 Rab9 promoter-luciferase reporter, luminescence, 24 h; Potency, µM (series often up to 9.22 µM), for inactives: top-dose activation, negative = inhibition, usual class: activators; 320,000 compounds, 2.8% hits; further: % of control where 0% means no effect; nearly all actives have a fitted effect of over 60% in size
#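 Luciferase signal after 10 min detection reagent at ambient indicates Rab9 promoter upregulation; stably transfected Huh7 cells were treated 24 h with compound in DMSO at 37 °C, 5% CO2.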
# SMN2 splice enh: enhancers of SMN2 splice variant expression | HEK293 SMN2-luciferase splicing reporter, luminescence, 30-36 h | Potency, µM (top dose mostly 46.1 µM), for inactives: at the top dose activity change, positive = activation, most hits filed as activators | 210,000 compounds, 2.8% hits | AID 1458; further: % of control where 0% means no effect; nearly all actives have a fitted effect of over 55% in size
#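 HEK293 cells carry an SMN2 minigene-luciferase reporter in which exon 7 inclusion puts luciferase in frame. Cells were seeded at 2000 cells/well, attached for 10-12 hours, then exposed to compounds for 30-36 hours at 37C before ONE-Glo luminescence.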
# FLuc modulator: counter-screen for miR-21 project: firefly luciferase inhibitors or activators. P08659. purified FLuc, Km substrates, luminescence inhibition. Potency, µM (titrated, usually from 57.5 µM), inactives show at the top dose activity change, negative = inhibition, actives largely listed as inhibitors. 360,000 compounds, 6.9% hits. AID 588342;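 further: plate controls were vehicle for no effect and reference inhibitor for full effect; nearly all actives have a fitted effect of over 55% in size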
# Target sequence (P08659 whole entry, looked up): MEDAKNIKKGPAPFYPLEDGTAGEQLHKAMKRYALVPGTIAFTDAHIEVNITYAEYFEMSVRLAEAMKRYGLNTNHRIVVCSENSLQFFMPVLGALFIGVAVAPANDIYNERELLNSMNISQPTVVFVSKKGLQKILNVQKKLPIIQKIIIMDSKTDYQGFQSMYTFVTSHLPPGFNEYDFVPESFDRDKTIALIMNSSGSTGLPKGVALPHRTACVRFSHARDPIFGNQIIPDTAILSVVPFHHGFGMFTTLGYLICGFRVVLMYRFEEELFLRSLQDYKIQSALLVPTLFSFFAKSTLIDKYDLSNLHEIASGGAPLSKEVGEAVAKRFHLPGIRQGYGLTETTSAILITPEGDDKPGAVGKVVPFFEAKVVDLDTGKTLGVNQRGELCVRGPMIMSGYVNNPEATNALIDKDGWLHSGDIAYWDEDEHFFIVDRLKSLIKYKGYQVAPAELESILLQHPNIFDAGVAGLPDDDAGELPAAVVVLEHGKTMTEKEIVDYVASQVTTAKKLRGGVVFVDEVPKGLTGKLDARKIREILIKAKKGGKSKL
#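 Biochemical qHTS of compounds, final roughly 60 µM downward over six points, against 10 nM purified firefly luciferase using Km concentrations of substrates (10 uM D-luciferin, 10 uM ATP) in Tris acetate pH 7.5 buffer; luminescence output.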
# The depositor's hits bear a star; ? = inconclusive; . = not tested or not shown; [ ] = another dose, or the depositor's remark. Most compounds without a hit are left out; they make up all but 9.2% or so of the library. The call rests on the fitted dose curve; in most records, active means well fitted curve in the direction sought with a large enough effect; inconclusive means small, poorly fitted or top-dose-only effect, or another doubt; inactive means no such curve, though single readings can be large; an effect the other way counts as inactive or inconclusive. Potency means the concentration at half of the fitted maximal effect.
SMILES,ELG1 DNA repair,ELG1 genotoxic,NPC1 prom act,Rab9 prom act,SMN2 splice enh,FLuc modulator
CC1O[C@@H](OC2CC(O)[C@@]3(CO)C4C(O)C[C@@]5(C)C(C6=CC(=O)OC6)CC[C@]5(O)C4CC[C@]3(O)C2)C(O)C(O)C1O (stereo partly specified),.,.,.,.,-104.3%,.
CCCCn1c(=O)c(C=Nc2cc([N+](=O)[O-])ccc2OC)c(O)n(CCCCl)c1=O,20.6µM*,-5.1%,-9.9%,-1.0%,-2.3%,4.7%
O=C(NCCSc1c(-c2ccc(F)cc2)[nH]c2ccccc12)c1ccc(S(=O)(=O)N2CCOCC2)cc1,.,.,.,.,-36.5%,3.1%
CC(=O)Nc1ccccc1C(=O)OCC(=O)c1ccc2c(c1)OCCO2,?,11.0%,?,3.55µM*,.,0.757µM*
COc1cc2c(cc1OC)-c1c(OC)c(OC)c(OC)c3ccnc(c13)C2=O,6.51µM*,-8.0%,-10.6%,-5.8%,-44.4%,0.3%
Cc1cc(C=C2C(=O)NC(=S)NC2=O)c(C)n1-c1ccc2c(c1)OCO2,-21.1%,-4.4%,3.4%,-2.7%,19.4%,3.38µM*
Nc1c2c(nc3sc4c(c13)CCCCC4)CCCC2,?,-5.2%,3.98µM*,?,11.2µM*,6.01µM*
O=P(Nc1cccnc1)(Oc1ccccc1)Oc1ccccc1,1.3%,0.4%,-0.3%,0.0%,3.98µM*,-3.2%
COCCNC(=O)c1c(N)n(Cc2ccco2)c2nc3ccccc3nc12,13µM*,-4.1%,2.6%,1.1%,-14.7%,-0.9%
COC1=CC(=O)O[C@@H](/C=C/c2ccc3c(c2)OCO3)C1,.,.,.,.,-80.2%,.
CCOC(=O)[C@@H]1[C@@H]2c3ccccc3-c3ccccc3[C@H]2C[C@H]1O,.,.,.,.,-6.5%[9.22 µM],.
COc1ccc2c3c([nH]c2c1)C(C)=NCC3,9.2µM*,-9.2%,0.9%,-2.6%,-5.1%,7.6%
Cc1ccccc1N1C(=O)/C(=C/c2ccco2)C(=O)NC1=S,-4.3%,-6.0%,-2.2%,0.8%,.,23.9µM*
O=C(CN1C(=O)S/C(=C\C=C\c2ccccc2)C1=O)Nc1ccccc1C(=O)O,3.1%,3.2%,0.5%,10.5%,.,26.9µM*
CC/C(=N\Nc1cccc2ccccc12)c1c(O)[nH]c(=O)[nH]c1=O,?,0.1%,-0.6%,0.6%,-9.2%,?
CCOc1ccc(CCNC(=O)c2cc3c(-c4ccc(OC)c(OC)c4)nn(C)c3s2)cc1OCC,.,.,.,.,-48.6%,-11.8%
Cc1cc(N2CCCCC2)nc2ccc(NC(=O)CCC(=O)N3CCN(c4cccc(Cl)c4)CC3)cc12,.,.,.,.,-12.9%,?
N#CC(C(=O)C12CC3CC(CC(C3)C1)C2)c1nc2ccccc2[nH]1 (stereo unspecified),-11.4%,0.6%,-5.7%,4.2%,-33.2%,10.7µM*
[O-]/[N+](=C/c1cccnc1)c1ccc(Br)cc1,?,?,5.62µM*,2.82µM*,12.6µM*,-4.2%[2.3 µM]
CC(C)=C[C@H]1[C@@H](C(=O)OCc2cc3c(cc2Cl)OCO3)C1(C)C,.,.,.,.,-13.7%[9.22 µM],.
CC(=O)O[C@@H]1C[C@@]2(C)C(c3ccoc3)C[C@H]3O[C@]32[C@]2(C)C(=O)C(O)=C3C(C)(C)C(=O)C=C[C@]3(C)C12 (stereo partly specified),.,.,.,.,-73.5%,.
Cc1cc(N2CCOCC2)nc2ccc(NC(=O)CCC(=O)N3CCC4(CC3)OCCO4)cc12,?,12.4%,25.9%,18.9%,.,15.1µM*
O=C(O)[C@@H](Br)[C@H](Br)C(=O)O,.,.,.,.,-3.4%[9.22 µM],.
O=C1NCCOC(=O)[C@@H](Cc2ccc(F)cc2)CC/C=C/C[C@H]1CC(=O)N(CCO)Cc1ccccc1,?,-6.4%,.,.,.,.
c1ccc(-c2[nH]c(-c3ccccc3)[n+](CC3CO3)c2-c2ccccc2)cc1 (stereo unspecified),23.1µM*,-8.1%,-1.9%,-3.2%,-66.8%,3.1%
SMILES,ELG1 DNA repair,ELG1 genotoxic,NPC1 prom act,Rab9 prom act,SMN2 splice enh,FLuc modulator
C=CC(=O)OCC(CC)CCCC (stereo unspecified),.,.,.,.,5.2%,.
Cc1ccc(-c2nn(Cc3ccccc3)cc2C=O)cc1C,?,1.5%,17.2%,23.3%,5.8%,26.9µM*
Clc1cccc(SC2CCNCC2)n1,.,.,.,.,0.8%,.
C[C@@]12CC[C@H](O)C[C@@H]1CC[C@H]1[C@H]2CC[C@@]2(C)[C@@H](C3=CC(=O)OC3)CC[C@]12O,.,.,.,.,-94.0%[20.6 µM],.
O=c1[nH]c(=O)n(Cc2ccc(F)cc2)c(O)c1C=NCCCO,16.3%,-1.2%,1.5%,-7.2%,0.7%,2.0%
CCCCn1c(N)c(C(=O)NCCN2CCOCC2)c2nc3ccccc3nc21,5.8µM*,-1.6%,2.0%,7.0%,5.4%,1.6%
CCOc1ccccc1-n1c(O)c(C=Nc2ccc(N(CC)CC)cc2)c(=O)[nH]c1=O,28.1%,13.8%,9.0%,-5.0%,-4.7%,19µM*
ClP(Cl)(Cl)(Cl)Cl,.,.,.,.,2.8%,.
COc1ccc(CCn2c(O)c(/C=N/N3CCOCC3)c(=O)[nH]c2=O)cc1OC,18.3µM*,-6.5%,-3.6%,-5.2%,.,5.0%
Nc1ccccc1-c1ccccc1,.,.,.,.,-6.7%,.
Cc1nccc2c1[nH]c1ccc(Br)cc12,-7.1%,0.2%,-1.1%,-1.9%,.,0.6%
COc1cccc(NC(=O)CCc2nc(-c3ccc(C(C)(C)C)cc3)no2)c1,.,.,.,.,-72.3%,2.69µM*
Cc1cc(N=Nc2ccccc2C)ccc1N,.,.,.,.,14.1µM*,.
Cn1nnc2cc(NC(=O)Nc3cccc(Cl)c3)ccc21,?,?,2µM*,1.41µM*,.,?
O=C1NC(=O)N(c2ccccc2)C(=O)/C1=C\C=C\c1ccccc1,?,-15.2%,-2.9%,-18.7%,.,?
COC(=O)c1ccc(CC(C(=O)c2ccccc2)N(C)C)cc1 (stereo unspecified),?,?,?,?,.,15.1µM*
COc1ccc(-n2nc(C(=O)NCC(=O)N3CCC4(CC3)OCCO4)c3ccccc3c2=O)cc1Cl,?,11.5%,?,?,.,1.2µM*
O=C1NC(=O)N(c2ccc(Br)cc2)C(=O)/C1=C/c1ccsc1,?,0.4%,-7.8%,0.3%,.,?
Cc1ccc(-c2nn(Cc3ccccc3)cc2C=O)cc1,?,14.0%,?,3.55µM*,?,19µM*
O=C1NC(=S)N(Cc2ccco2)C(=O)/C1=C\c1cccs1,7.6%,0.2%,-3.7%,-7.8%,-18.2%,16.9µM*
O=c1[nH]c(=O)n(Cc2ccccc2)c(O)c1/C=C1\C=Nc2ccccc21,2.9%,4.4%,2.1%,-0.6%,11.8%,-6.9%
C[C@@H]1[C@@H](C)N1C[C@H](O)Cn1ccnc1[N+](=O)[O-] (stereo partly specified),.,.,.,.,0.1%[9.22 µM],.
Cc1ccc(N2C(=O)NC(=O)/C(=C\c3ccc(N4CCOCC4)cc3)C2=O)cc1,?,5.8%,9.4%,1.1%,10.0%,-17.9%
CCCBr,.,.,.,.,10.1%,.
O=C1NC(=O)N(c2cccc(Br)c2)C(=O)/C1=C/c1ccsc1,24.1%,0.3%,-2.2%,-7.3%,.,16.9µM*
